Source: PubChem BioAssay (several laboratories)
SENP8 block-1 = blocks human SENP8 cleavage of Nedd8 substrate. AID 602440. inhibition, % at 20 µM. recombinant SENP8, Nedd8 substrate fluorescence. Q96LD8. hit rate 0.64% among 360,000; in the data active = inhibition mostly above about 40%, no sharp cut-off; inactive = mostly below about 27%
SENP6 inh = blocks the human protease SENP6; Q9GZR1; Recombinant SENP6 catalytic domain, aminoluciferin luminescence; inhibition, % at 10 µM; hit rate 1.8% among 330,000;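 active = inhibition above about 50% at the single tested dose, limit read from the data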;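 note: plate controls were DMSO wells with enzyme for no effect and DMSO wells lacking enzyme for full effect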
Target sequence (Q9GZR1 628-1112 limits assumed): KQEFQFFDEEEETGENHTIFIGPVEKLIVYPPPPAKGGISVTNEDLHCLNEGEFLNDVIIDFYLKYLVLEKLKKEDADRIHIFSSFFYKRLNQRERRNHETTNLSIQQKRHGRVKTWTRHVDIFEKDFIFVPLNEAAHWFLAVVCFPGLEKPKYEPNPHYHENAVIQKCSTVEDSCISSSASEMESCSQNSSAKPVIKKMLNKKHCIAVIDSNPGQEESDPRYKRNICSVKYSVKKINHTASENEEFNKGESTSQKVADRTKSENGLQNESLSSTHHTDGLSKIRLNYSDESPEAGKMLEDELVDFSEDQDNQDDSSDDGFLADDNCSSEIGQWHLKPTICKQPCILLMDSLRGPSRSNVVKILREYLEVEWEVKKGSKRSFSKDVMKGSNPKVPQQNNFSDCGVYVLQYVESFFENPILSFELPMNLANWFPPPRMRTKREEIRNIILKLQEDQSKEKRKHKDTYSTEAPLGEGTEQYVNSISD
SENP8 block-2 = SENP8 protease inhibition; Q96LD8; hit rate 1.2% among 330,000; inhibition, % at 10 µM; AID 2540; purified SENP8, Z-RLRGG-aminoluciferin cleavage, luminescence; in the data active = inhibition above about 50%
HSP90 inh = blocks HSP90-mediated luciferase refolding in reticulocyte lysate. Rabbit reticulocyte lysate, luciferase refolding luminescence, 3 h. inhibition, % at 5.6 µM. hit rate 0.91% among 290,000;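 active = inhibition above the screen-wide mean plus 3 SD, computed separately per campaign, cut at about 16% in these data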;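 note: 0% = DMSO wells and 100% = 60 µM geldanamycin wells; inhibitors lower the luminescence because luciferase stays unfolded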
SENP7 inh = inhibitors of human SENP7 protease; Q9BQF6; recombinant SENP7, Z-RLRGG-aminoluciferin luminescence, 40 min; inhibition, % at 5 µM; hit rate 1.5% among 330,000; AID 434973;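 active = inhibition above about 50% at the single test dose, limit read from the data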;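 note: plate controls were DMSO with enzyme for no effect and no enzyme buffer wells for full effect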
SENP8 confirm = confirmation of human SENP8 protease inhibitors; shares compounds with SENP7 inh; Recombinant SENP8, Z-RLRGG-aminoluciferin luminescence, 60 min; inhibition, % at 12.5 µM; hit rate 40% among 6,200; AID 488912;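 active = mean inhibition across replicates above about 50%, limit read from the data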
SENP6 confirm = confirmation of human SENP6 protease inhibitors; shares compounds with SENP7 inh; recombinant SENP6, Z-RLRGG-aminoluciferin luminescence; inhibition, % at 12.5 µM; hit rate 58% among 6,200
SENP7 conf = confirmation of human SENP7 protease inhibitors | shares compounds with SENP7 inh | recombinant SENP7, Z-RLRGG-aminoluciferin luminescence, 40 min | inhibition, % at 12.5 µM | hit rate 69% among 6,200
Casp3 select = caspase-3 inhibition (SENP selectivity assay) | shares compounds with SENP7 inh | AID 488918 | inhibition, % at 12.5 µM | hit rate 60% among 6,200 | purified caspase-3, Z-DEVD-aminoluciferin luminescence, 60 min;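 active = mean inhibition above about 50%, limit read from the data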;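 note: plate controls were enzyme with DMSO for no effect and wells without caspase-3 for full effect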
SENP luc ctr = luminescence interference (SENP counter-screen); shares compounds with SENP7 inh; Pre-incubated SENP8/Z-RLRGG-aminoluciferin, luciferase luminescence interference; inhibition, % at 12.5 µM; hit rate 39% among 6,200; AID 488919;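 active = mean inhibition above about 50% when retested at one dose, limit read from the data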;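 note: plate controls were DMSO wells with completed reaction for no effect and substrate without enzyme for full effect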
* marks the source's active call; other numbers are inactive results; . = not tested or not shown. This is a sample that favours compounds with a hit; in the whole collection about 2.8% have one here.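 Rule for the calls, unless noted: active = mean inhibition above about 50% in the one-dose retest (limit read from the data); inactive = the rest.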

SMILES	SENP8 block-1	SENP6 inh	SENP8 block-2	HSP90 inh	SENP7 inh	SENP8 confirm	SENP6 confirm	SENP7 conf	Casp3 select	SENP luc ctr
C=CCNC(=O)c1ccc(-c2nc(-c3ccc(Cl)c(Cl)c3)cs2)cc1	-200	6	-5	0	0	.	.	.	.	.
COc1ccc(-c2noc(-c3cccnc3)n2)cc1OC	20	44	19	1	35	.	.	.	.	.
COc1cc(/C=N\NC(=O)CC(=O)NCCc2ccccc2)ccc1O	-37	0	2	1	-2	.	.	.	.	.
CCOC(=O)c1sc(/N=C/c2ccc(O)cc2O)cc1C	-33	96*	94*	3	9	78*	98*	101*	83*	44
COc1ccc(NC(=O)CCC(=O)OCc2ccc(C(=O)Oc3ccc(Cl)cc3)cc2)cc1	3	-1	1	1	-2	.	.	.	.	.
CC1CCN(C(=O)COC(=O)CCc2c[nH]c3ccccc23)CC1	-2	-32	-1	0	-4	.	.	.	.	.
C=C(C)Cn1c(N2CCC(Cc3ccccc3)CC2)nc2c1c(=O)[nH]c(=O)n2C	19	98*	81*	3	4	23	21	1	6	0
COc1ccc2c(c1O)C(=O)c1ccccc1C2=O	.	4	5	3	10	.	.	.	.	.
CCOC(=O)CSC1=NC(=O)/C(=C\c2ccc(OC(C)=O)cc2)S1	22	72*	47	2	78*	57*	52*	73*	41	77*
O=C(CCCN1C(=O)C(c2ccccc2)Oc2cccnc21)NCc1ccccc1Cl (stereo not given)	6	9	5	-1	1	.	.	.	.	.
N#Cc1c(N)n(CCOC(=O)c2cccc(Br)c2)c2nc3ccccc3nc12	-486	1	6	0	14	.	.	.	.	.
COC(=O)[C@@H](NC(=O)c1ccccc1)[C@@H](C)O	19	-6	-7	-4	-5	.	.	.	.	.
c1ccc2cc(OCc3nc4ccccc4[nH]3)ccc2c1	5	87*	80*	5	77*	47	68*	95*	66*	40
O=C(COC(=O)c1c2ccccc2cc2ccccc12)NCC(F)(F)F	-426	-2	-2	4	2	.	.	.	.	.
Cc1cc(C(=O)Nc2nc3ccc(S(C)(=O)=O)cc3s2)c(C)o1	-31	96*	41	-1	93*	34	89*	101*	94*	14
O=C(O)CCc1ccc(-c2ccc(Cl)cc2)o1	15	73*	47	9	32	68*	61*	88*	66*	81*
COC(=O)c1c(-c2cccnc2)csc1NC(=O)c1ccc2c(c1)OCO2	-465	72*	73*	3	95*	12	21	21	36	0
N/C(=N\OC(=O)C1CCCCC1)c1ccccn1	15	67*	46	3	68*	61*	60*	87*	89*	67*
CN1CCN(S(=O)(=O)c2ccc(Nc3ccc(F)cc3)c([N+](=O)[O-])c2)CC1	20	-13	-8	.	-12	.	.	.	.	.
CCOC(=O)c1ccccc1N/C=C/C(=O)c1ccccc1	-310	50*	8	0	31	32	36	64*	36	34
c1cncc(-c2noc(-c3ccc4ccccc4c3)n2)c1	-172	90*	83*	3	91*	56*	69*	94*	75*	19
O=S(=O)(c1ccccc1)N(CC(O)CN1CCOCC1)c1ccccc1 (stereo not given)	10	-12	77*	-3	-9	11	10	8	-2	-5
COc1ccc(C(=O)Nc2nnc(-c3ccco3)s2)cc1	-293	88*	78*	12	95*	-24	11	43	25	2
Cc1ccc2c(c1)N=C(c1ccc(Cl)cc1)CO2	-270	96*	95*	-1	98*	83*	82*	85*	80*	57*
CCC(C)[C@H]1CN=C(N)N1CCc1cccc(F)c1 (stereo not given in full)	16	-13	-14	.	5	.	.	.	.	.
SMILES	SENP8 block-1	SENP6 inh	SENP8 block-2	HSP90 inh	SENP7 inh	SENP8 confirm	SENP6 confirm	SENP7 conf	Casp3 select	SENP luc ctr
Cc1cc(C(=O)Nc2ccc3ccccc3c2)c(C)o1	-20	84*	73*	5	69*	84*	84*	96*	66*	68*
O=C(Nc1ccc(OCc2ccccc2)cc1)c1cccnc1	4	3	2	-1	32	.	.	.	.	.
O=C(Nc1nnc(CCc2ccccc2)s1)c1ccccc1F	11	51*	3	-1	40	36	33	58*	48	6
O=C(O)c1nccnc1C(=O)Nc1ccc(Cl)cn1	11	97*	11	-1	2	-9	-7	-6	6	5
N/C(=N\OC(=O)c1cccc([N+](=O)[O-])c1)c1ccccn1	13	50*	37	-2	61*	35	46	75*	80*	50
C=CCn1c(N)c(C(=O)NCC2CCCO2)c2nc3ccccc3nc21 (stereo not given)	-274	91*	90*	5	23	10	21	15	5	5
COc1cc(/C=C2/SC(=S)N(CC(=O)O)C2=O)ccc1OC(=O)c1ccco1	29	-15	-5	1	-1	.	.	.	.	.
COc1cccc(NC(=O)c2cccc(Cl)c2)c1	21	83*	77*	.	77*	81*	79*	95*	83*	81*
COc1ccc(N=Nc2cc(C)ccc2O)cc1	-11	9	96*	4	99*	84*	97*	102*	92*	92*
Cc1noc(C)c1COc1cccc(C(=O)Nc2ccc(OCc3ccccc3)cc2)c1	26	57*	16	-1	34	9	7	4	4	-6
Cc1ccc(C(=O)/C=C/Nc2cccc(O)c2)cc1	-68	93*	88*	4	50	10	93*	100*	77*	78*
CCCOC1CCCN(C(=O)c2cc(COc3ccc(-n4cncn4)cc3)on2)C1 (stereo not given)	5	-9	-9	-4	-12	.	.	.	.	.
CC(=O)Nc1ccc(C(=O)Nc2ccc3c(c2)OCO3)cc1	1	-7	-6	-4	7	.	.	.	.	.
Cn1nc([N+](=O)[O-])c(C(C#N)c2nc3ccccc3n2C)c(Cl)c1=O (stereo not given)	-166	-20	-6	3	-9	.	.	.	.	.
Cc1ccc(C)c(S(=O)(=O)/N=C2\C=C(NS(=O)(=O)c3ccccc3)C(=O)c3ccccc32)c1	73*	55*	36	0	11	2	29	-2	6	1
COc1ccc(C)cc1Nc1nc(N)c2ccccc2n1	-47	10	0	5	2	.	.	.	.	.
